Compound activity: PubChem, several laboratories
A selection: hits, their analogues and other compounds. The true share with any hit is near 3.7%.
MazEF act: MazEF (E. coli) toxin RNase activation; FAM/BHQ RNA-DNA oligo cleavage fluorescence, 5 h; activation, % at 20 µM; actives 0.32% (n = 350,000); AID 504720; in the data active = activation above about 50%
BoNT F protease: inhibitors of Botulinum neurotoxin F light chain protease; Multiplex microsphere protease cleavage assay, flow cytometry; inhibition, % at 10 µM; actives 0.22% (n = 360,000); AID 588497; in the data active = inhibition above about 35%, passing the limit was not always enough; inconclusive = no clear call, values can overlap the other calls
BoNT-A LC inh2: inhibitors of Botulinum neurotoxin A light chain protease. actives 0.17% (n = 360,000). inhibition, % at 10 µM. multiplex microsphere protease substrate cleavage, flow cytometry
Anthrax LF prot: inhibitors of Bacillus anthracis lethal factor protease | P15917 | multiplex microsphere protease cleavage assay, LF | inhibition, % at 10 µM | actives 0.12% (n = 360,000) | AID 588501
Target sequence (P15917 whole entry, looked up): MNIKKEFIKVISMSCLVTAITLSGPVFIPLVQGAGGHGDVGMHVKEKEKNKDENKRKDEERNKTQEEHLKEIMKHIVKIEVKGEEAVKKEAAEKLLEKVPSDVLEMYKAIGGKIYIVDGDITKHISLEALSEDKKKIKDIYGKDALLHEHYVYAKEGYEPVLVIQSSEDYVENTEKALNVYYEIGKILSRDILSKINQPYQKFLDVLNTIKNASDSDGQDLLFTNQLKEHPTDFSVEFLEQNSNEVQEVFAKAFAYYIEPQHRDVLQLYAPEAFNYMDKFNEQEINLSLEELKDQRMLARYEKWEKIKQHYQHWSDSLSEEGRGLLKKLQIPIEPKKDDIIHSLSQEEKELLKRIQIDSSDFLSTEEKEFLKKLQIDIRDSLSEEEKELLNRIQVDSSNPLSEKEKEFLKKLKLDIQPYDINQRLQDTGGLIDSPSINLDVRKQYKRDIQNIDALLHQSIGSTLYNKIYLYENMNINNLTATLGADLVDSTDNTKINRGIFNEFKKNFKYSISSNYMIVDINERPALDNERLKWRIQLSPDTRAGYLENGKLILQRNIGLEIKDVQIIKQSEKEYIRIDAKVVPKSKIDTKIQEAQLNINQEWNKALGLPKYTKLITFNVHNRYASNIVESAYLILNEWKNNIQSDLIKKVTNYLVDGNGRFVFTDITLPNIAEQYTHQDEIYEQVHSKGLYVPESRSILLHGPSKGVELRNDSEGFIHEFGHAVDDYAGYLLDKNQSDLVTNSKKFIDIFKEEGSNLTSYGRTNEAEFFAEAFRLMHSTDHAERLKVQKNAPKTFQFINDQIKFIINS
Autofluor counter: flagged as autofluorescent in microsphere protease counterscreen. compound autofluorescence counterscreen, microsphere flow cytometry; stronger effect = higher value. fluorescence intensity (concentration not given with the values). actives 3.1% (n = 360,000). AID 624483; in the data active = fluorescence intensity above about 16000; inconclusive = no clear call, values can overlap the other calls
Numbers stand for hits. Rule as the data show it, unless noted: active = inhibition above about 30%; inconclusive = no clear call, values can overlap the other calls; inactive = below that.

How did CCOc1ccc(-c2nc(C#N)c(N3CCN(CC)CC3)o2)cc1 do in these assays?
MazEF act: inactive; BoNT F protease: inactive; BoNT-A LC inh2: inconclusive; Anthrax LF prot: inactive; Autofluor counter: 19650

What do the screens show for `CC1(C)CC(=O)C(C=NCC(O)c2ccccc2)=C(O)C1` (stereo not given)?
MazEF act: inactive; BoNT F protease: inactive; BoNT-A LC inh2: inactive; Anthrax LF prot: inactive; Autofluor counter: 20941

Results for CS(=O)(=O)N(CC(=O)NCCc1ccccc1)C1CCCCC1 ?
MazEF act: inactive; BoNT F protease: inactive; BoNT-A LC inh2: inactive; Anthrax LF prot: inactive; Autofluor counter: 18975

How did Cc1ccc(NC(=O)C(Cc2ccccc2)NC(=O)c2ccco2)cc1 (stereo not given) do in these assays?
MazEF act: inactive; BoNT F protease: inactive; BoNT-A LC inh2: inconclusive; Anthrax LF prot: inactive; Autofluor counter: 23460

Results for Cc1ccc(C)c(NC(=O)c2ccc(N(C)S(C)(=O)=O)cc2)c1 ?
MazEF act: inactive; BoNT F protease: inactive; BoNT-A LC inh2: inactive; Anthrax LF prot: inactive; Autofluor counter: 20420

What do the screens show for `COc1ccc(CCC(C)NC(=O)Cc2ccc(OC)c(OC)c2)c(OC)c1` (stereo not given)?
MazEF act: inactive; BoNT F protease: inactive; BoNT-A LC inh2: inactive; Anthrax LF prot: inactive; Autofluor counter: inactive

How did CC(C)C(=O)NC(=S)/C=C1/N(C)c2ccccc2C1(C)C do in these assays?
MazEF act: inactive; BoNT F protease: inactive; BoNT-A LC inh2: inactive; Anthrax LF prot: inactive; Autofluor counter: inactive

Results for O=C(NCCN1CCN(c2ccccc2F)CC1)c1ccc2nc3ccccc3c(=O)n2c1 ?
MazEF act: inactive; BoNT F protease: inactive; BoNT-A LC inh2: inactive; Anthrax LF prot: inactive; Autofluor counter: inactive

What do the screens show for `O=C1CC(NCc2ccccc2F)C(=O)N1c1ccccc1` (stereo not given)?
MazEF act: inactive; BoNT F protease: inactive; BoNT-A LC inh2: inactive; Anthrax LF prot: inactive; Autofluor counter: 16529

Results for NNc1nc2ccccc2c(=O)n1Cc1ccccc1 ?
MazEF act: inactive; BoNT F protease: inactive; BoNT-A LC inh2: inactive; Anthrax LF prot: inactive; Autofluor counter: inactive

What do the screens show for `CN(C)CCNc1oc(-c2cccc(Cl)c2)nc1C#N`?
MazEF act: inactive; BoNT F protease: inactive; BoNT-A LC inh2: inactive; Anthrax LF prot: inactive; Autofluor counter: 20990

Results for COc1ccccc1NC(=O)Cc1csc(NC(=S)Nc2ccc(C)cc2)n1 ?
MazEF act: inactive; BoNT F protease: inactive; BoNT-A LC inh2: inactive; Anthrax LF prot: inactive; Autofluor counter: 16561

What do the screens show for `CCOC(=O)C(=O)Nc1ccccc1C(=O)NC(C)C`?
MazEF act: inactive; BoNT F protease: inactive; BoNT-A LC inh2: inactive; Anthrax LF prot: inactive; Autofluor counter: 22964

Results for COc1ccccc1NC(=O)c1ccc(NC(=O)Cc2n[nH]c(=O)c3ccccc23)cc1 ?
MazEF act: 72; BoNT F protease: inactive; BoNT-A LC inh2: inactive; Anthrax LF prot: inactive; Autofluor counter: inactive

How did O=C(CCC(=O)NC1CCCCCC1)Nc1nnc(C(F)(F)F)s1 do in these assays?
MazEF act: inactive; BoNT F protease: inactive; BoNT-A LC inh2: inconclusive; Anthrax LF prot: inactive; Autofluor counter: 21138

What do the screens show for `COc1cc(/C=N\Nc2nc(-c3ccc(C)cc3)c(NC(C)=O)s2)ccc1O`?
MazEF act: inactive; BoNT F protease: inactive; BoNT-A LC inh2: inactive; Anthrax LF prot: inactive; Autofluor counter: inactive

Results for CCCCC1CCC(C(=O)NCc2ccc3c(c2)OCO3)CC1 (stereo not given) ?
MazEF act: inactive; BoNT F protease: inactive; BoNT-A LC inh2: inactive; Anthrax LF prot: inactive; Autofluor counter: 23610

Results for Cc1ccc(CN2CCNC(=O)C2CC(=O)O)cc1 (stereo not given) ?
MazEF act: inactive; BoNT F protease: inactive; BoNT-A LC inh2: inactive; Anthrax LF prot: inactive; Autofluor counter: inactive

Results for COc1ccc(-c2oc3ccc(-c4cc(OC)c(OC)c(OC)c4)cc3c2-c2ccc(OC)cc2)cc1 ?
MazEF act: inactive

How did CCn1nnc(NC(=O)COc2cc(C)ccc2C(C)C)n1 do in these assays?
MazEF act: inactive; BoNT F protease: inactive; BoNT-A LC inh2: inactive; Anthrax LF prot: inactive; Autofluor counter: 20175

How did COc1cccc(CNc2ncc(Br)cc2Br)c1O do in these assays?
MazEF act: inactive; BoNT F protease: inactive; BoNT-A LC inh2: inactive; Anthrax LF prot: inactive; Autofluor counter: inactive

What do the screens show for `Cc1csc(NC(=O)CSc2nsc(SCC(=O)Nc3nc(C)cs3)c2C#N)n1`?
MazEF act: inactive; BoNT F protease: inactive; BoNT-A LC inh2: inconclusive; Anthrax LF prot: inactive; Autofluor counter: 21632

How did CCOc1ccc(CCNC(=O)Cn2nc(C)c3c(C)n(-c4ccccc4)nc3c2=O)cc1OCC do in these assays?
MazEF act: inactive; BoNT F protease: inactive; BoNT-A LC inh2: inactive; Anthrax LF prot: inactive; Autofluor counter: inactive

How did COc1ccc(-c2cc(C(F)F)n3ncc(C(=O)N4CCN5CCCC5C4)c3n2)cc1 (stereo not given) do in these assays?
MazEF act: inactive; BoNT F protease: inactive; BoNT-A LC inh2: inactive; Anthrax LF prot: inactive; Autofluor counter: 17221

What do the screens show for `N#CC(c1ccc(N)cc1)C(CC(=O)c1ccccc1)c1ccccc1` (stereo not given)?
MazEF act: inactive; BoNT F protease: inactive; BoNT-A LC inh2: inactive; Anthrax LF prot: inactive; Autofluor counter: inactive

What do the screens show for `CC(=O)c1ccc(NC(=O)c2ccccc2-c2ccccc2C(=O)O)cc1`?
MazEF act: inactive; BoNT F protease: inconclusive; BoNT-A LC inh2: inactive; Anthrax LF prot: inactive; Autofluor counter: inactive

How did O=[N+]([O-])c1ccc(Sc2cccc3cccnc23)c([N+](=O)[O-])c1 do in these assays?
MazEF act: inactive; BoNT F protease: inactive; BoNT-A LC inh2: inconclusive; Anthrax LF prot: inactive; Autofluor counter: 20643

Results for CCC(=O)Nc1cccc(NC(=O)CSc2nnnn2C)c1 ?
MazEF act: inactive; BoNT F protease: inactive; BoNT-A LC inh2: inactive; Anthrax LF prot: inactive; Autofluor counter: 16778

How did CC(C)(C)S(=O)N1Cc2cc(C(=O)NCc3ccc4c(c3)OCO4)nc(-c3cccc(-c4ccccc4)c3)c2[C@@H]1CCO (stereo not given in full) do in these assays?
BoNT F protease: inactive; BoNT-A LC inh2: inactive; Anthrax LF prot: inactive; Autofluor counter: inactive

What do the screens show for `COc1cc(OC)cc(C(=O)NC(=S)Nc2ccc(Cl)c(C(=O)O)c2)c1`?
MazEF act: inactive; BoNT F protease: inactive; BoNT-A LC inh2: inactive; Anthrax LF prot: inactive; Autofluor counter: 24431

Results for CCOc1ccccc1NC(=O)C1CC2CCCC(C1)C2=O (stereo not given) ?
MazEF act: inactive; BoNT F protease: inactive; BoNT-A LC inh2: inactive; Anthrax LF prot: inactive; Autofluor counter: 23703

Results for CNC[C@H]1Oc2cc(Br)ccc2S(=O)(=O)N([C@@H](C)CO)C[C@@H]1C ?
MazEF act: inactive; BoNT F protease: inactive; BoNT-A LC inh2: inactive; Anthrax LF prot: inactive; Autofluor counter: inactive

How did COc1ccccc1-n1nnnc1SCC(=O)Nc1ccccn1 do in these assays?
MazEF act: inactive; BoNT F protease: inactive; BoNT-A LC inh2: inactive; Anthrax LF prot: inactive; Autofluor counter: 19311

Results for Cc1ccc(N2C(=O)C3C4C=CC(C4)C3C2=O)cc1C (stereo not given) ?
MazEF act: inactive; BoNT F protease: inactive; BoNT-A LC inh2: inactive; Anthrax LF prot: inactive; Autofluor counter: 22226
